{
  "source": "PubChem BioAssay AID1159580",
  "about": "(chemical genetic matrix, 2015)",
  "assay": "chemical genetic growth profiling, strain panel (AID 1159580);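 also: tested at 20 µM; growth read once vehicle control cultures reached saturation at 30 °C; 1 = growth at the plate median or of vehicle wells; lower values mean less growth of the strain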",
  "settings": "S. cerevisiae deletion strains, growth OD",
  "key": {"[1]": {"settings": "locus YDL101C, strain DUN1, stronger effect = lower value"}, "[2]": {"settings": "locus YHR030C, strain SLT2, stronger effect = lower value"}},
  "note": "About 2,000 (36%) of roughly 5,500 compounds were called active. Not shown: some 18% with an inconclusive outcome. Some of the results follow. Values without a mark were called inactive. Rule as the data show it: active = normalized growth mostly below about 0.91 (no sharp cut-off); inconclusive = no clear call, values can overlap the other calls; inactive = mostly above about 0.92.",
  "data": [
    {"smiles": "N#Cc1ccc(S(=O)(=O)Nc2ccccc2Oc2ccc(Cl)cc2Cl)cc1", "values": [
      {"measurement": "normalized growth", "setting": "locus YAR019C, strain CDC15, stronger effect = lower value", "value": 0.98},
      {"measurement": "normalized growth", "setting": "locus YBL105C, strain PKC1, stronger effect = lower value", "value": 0.98},
      {"measurement": "normalized growth", "setting": "locus YBR135W, strain CKS1, stronger effect = lower value", "value": 0.976},
      {"measurement": "normalized growth", "setting": "locus YBR136W, strain MEC1, stronger effect = lower value", "value": 0.985},
      {"measurement": "normalized growth", "setting": "locus YBR160W, strain CDC28, stronger effect = lower value", "value": 0.983},
      {"measurement": "normalized growth", "setting": "locus YDL017W, strain CDC7, stronger effect = lower value", "value": 0.979},
      {"measurement": "normalized growth", "setting": "locus YDL028C, strain MPS1, stronger effect = lower value", "value": 0.979},
      {"measurement": "normalized growth", "setting": "[1]", "value": 0.986},
      {"measurement": "normalized growth", "setting": "locus YDL108W, strain KIN28, stronger effect = lower value", "value": 0.973},
      {"measurement": "normalized growth", "setting": "locus YDL132W, strain cdc53, stronger effect = lower value", "value": 0.979},
      {"measurement": "normalized growth", "setting": "locus YDL214C, strain PRR2, stronger effect = lower value", "value": 0.968},
      {"measurement": "normalized growth", "setting": "locus YDR052C, strain DBF4, stronger effect = lower value", "value": 0.979},
      {"measurement": "normalized growth", "setting": "locus YDR054C, strain cdc34, stronger effect = lower value", "value": 0.974},
      {"measurement": "normalized growth", "setting": "locus YDR226W, strain ADK1, stronger effect = lower value", "value": 0.969},
      {"measurement": "normalized growth", "setting": "locus YDR477W, strain SNF1, stronger effect = lower value", "value": 0.935},
      {"measurement": "normalized growth", "setting": "locus YER123W, strain YCK3, stronger effect = lower value", "value": 0.948},
      {"measurement": "normalized growth", "setting": "locus YER133W, strain GLC7, stronger effect = lower value", "value": 0.928},
      {"measurement": "normalized growth", "setting": "locus YFL009W, strain cdc4, stronger effect = lower value", "value": 0.987},
      {"measurement": "normalized growth", "setting": "locus YFL029C, strain CAK1, stronger effect = lower value", "value": 0.979},
      {"measurement": "normalized growth", "setting": "locus YFR003C, strain YPI1, stronger effect = lower value", "value": 0.974},
      {"measurement": "normalized growth", "setting": "locus YFR019W, strain FAB1, stronger effect = lower value", "value": 0.955},
      {"measurement": "normalized growth", "setting": "locus YFR028C, strain CDC14, stronger effect = lower value", "value": 0.98},
      {"measurement": "normalized growth", "setting": "locus YGR040W, strain KSS1, stronger effect = lower value", "value": 0.945},
      {"measurement": "normalized growth", "setting": "locus YGR052W, strain FMP48, stronger effect = lower value", "value": 0.985},
      {"measurement": "normalized growth", "setting": "locus YGR092W, strain DBF2, stronger effect = lower value", "value": 0.879},
      {"measurement": "normalized growth", "setting": "[2]", "value": 0.88},
      {"measurement": "normalized growth", "setting": "locus YHR079C, strain IRE1, stronger effect = lower value", "value": 0.931},
      {"measurement": "normalized growth", "setting": "locus YHR082C, strain KSP1, stronger effect = lower value", "value": 1.07},
      {"measurement": "normalized growth", "setting": "locus YHR205W, strain SCH9, stronger effect = lower value", "value": 0.936},
      {"measurement": "normalized growth", "setting": "locus YIL147C, strain SLN1, stronger effect = lower value", "value": 0.986},
      {"measurement": "normalized growth", "setting": "locus YJL095W, strain BCK1, stronger effect = lower value", "value": 0.905},
      {"measurement": "normalized growth", "setting": "locus YJL128C, strain PBS2, stronger effect = lower value", "value": 0.961},
      {"measurement": "normalized growth", "setting": "locus YJL157C, strain FAR1, stronger effect = lower value", "value": 0.947},
      {"measurement": "normalized growth", "setting": "locus YJR016C, strain ILV3, stronger effect = lower value", "value": 0.97},
      {"measurement": "normalized growth", "setting": "locus YJR066W, strain TOR1 (second series), stronger effect = lower value", "value": 0.9},
      {"measurement": "normalized growth", "setting": "locus YJR066W, strain TOR1, stronger effect = lower value", "value": 1.04},
      {"measurement": "normalized growth", "setting": "locus YKL048C, strain ELM1, stronger effect = lower value", "value": 0.959},
      {"measurement": "normalized growth", "setting": "locus YKL067W, strain YNK1, stronger effect = lower value", "value": 0.973},
      {"measurement": "normalized growth", "setting": "locus YKL101W, strain HSL1, stronger effect = lower value", "value": 0.957},
      {"measurement": "normalized growth", "setting": "locus YKL193C, strain SDS22, stronger effect = lower value", "value": 0.978},
      {"measurement": "normalized growth", "setting": "locus YKL203C, strain TOR2, stronger effect = lower value", "value": 1.02},
      {"measurement": "normalized growth", "setting": "locus YLR113W, strain HOG1, stronger effect = lower value", "value": "0.836 (active)"},
      {"measurement": "normalized growth", "setting": "locus YLR133W, strain CKI1, stronger effect = lower value", "value": 0.972},
      {"measurement": "normalized growth", "setting": "locus YLR403W, strain SFP1, stronger effect = lower value", "value": 0.912},
      {"measurement": "normalized growth", "setting": "locus YML070W, strain DAK1, stronger effect = lower value", "value": 0.94},
      {"measurement": "normalized growth", "setting": "locus YMR001C, strain CDC5, stronger effect = lower value", "value": 0.982},
      {"measurement": "normalized growth", "setting": "locus YMR205C, strain PFK2 (second series), stronger effect = lower value", "value": 0.972},
      {"measurement": "normalized growth", "setting": "locus YMR277W, strain FCP1, stronger effect = lower value", "value": 0.973},
      {"measurement": "normalized growth", "setting": "locus YNL006W, strain LST8, stronger effect = lower value", "value": 0.977},
      {"measurement": "normalized growth", "setting": "locus YNL020C, strain ARK1, stronger effect = lower value", "value": 0.965},
      {"measurement": "normalized growth", "setting": "locus YNL161W, strain CBK1, stronger effect = lower value", "value": 0.982},
      {"measurement": "normalized growth", "setting": "locus YNL183C, strain NPR1, stronger effect = lower value", "value": 1.08},
      {"measurement": "normalized growth", "setting": "locus YNL207W, strain RIO2, stronger effect = lower value", "value": 0.979},
      {"measurement": "normalized growth", "setting": "locus YNL222W, strain SSU72, stronger effect = lower value", "value": 0.978},
      {"measurement": "normalized growth", "setting": "locus YNL307C, strain MCK1 (second series), stronger effect = lower value", "value": 0.965},
      {"measurement": "normalized growth", "setting": "locus YOL078W, strain AVO1, stronger effect = lower value", "value": 0.971},
      {"measurement": "normalized growth", "setting": "locus YOL136C, strain PFK27, stronger effect = lower value", "value": 0.967},
      {"measurement": "normalized growth", "setting": "locus YOR061W, strain CKA2, stronger effect = lower value", "value": 0.872},
      {"measurement": "normalized growth", "setting": "locus YOR119C, strain RIO1, stronger effect = lower value", "value": 1.01},
      {"measurement": "normalized growth", "setting": "locus YOR231W, strain MKK1, stronger effect = lower value", "value": 1.01},
      {"measurement": "normalized growth", "setting": "locus YOR329C, strain SCD5, stronger effect = lower value", "value": 0.982},
      {"measurement": "normalized growth", "setting": "locus YPL031C, strain PHO85, stronger effect = lower value", "value": 0.926},
      {"measurement": "normalized growth", "setting": "locus YPL153C, strain RAD53, stronger effect = lower value", "value": 0.945},
      {"measurement": "normalized growth", "setting": "locus YPL204W, strain HRR25, stronger effect = lower value", "value": 0.949},
      {"measurement": "normalized growth", "setting": "locus YPL209C, strain IPL1, stronger effect = lower value", "value": 0.983},
      {"measurement": "normalized growth", "setting": "locus YPL256C, strain CLN2, stronger effect = lower value", "value": 0.967},
      {"measurement": "normalized growth", "setting": "locus YPR025C, strain CCL1, stronger effect = lower value", "value": 0.976},
      {"measurement": "normalized growth", "setting": "locus YPR106W, strain ISR1, stronger effect = lower value", "value": 0.96},
      {"measurement": "normalized growth", "setting": "locus YPR111W, strain DBF20, stronger effect = lower value", "value": 0.963},
      {"measurement": "normalized growth", "setting": "strain NNK1, stronger effect = lower value", "value": 0.981},
      {"measurement": "normalized growth", "setting": "strain TSCII, stronger effect = lower value", "value": 0.99}
    ]},
    {"smiles": "COc1ccc(S(=O)(=O)Nc2ccccc2Oc2ccc(Cl)cc2Cl)cc1OC", "values": [
      {"measurement": "normalized growth", "setting": "locus YAL013W, strain DEP1, stronger effect = lower value", "value": 1.01},
      {"measurement": "normalized growth", "setting": "locus YBR229C, strain ROT2, stronger effect = lower value", "value": 1.01},
      {"measurement": "normalized growth", "setting": "locus YCL061C, strain MRC1, stronger effect = lower value", "value": 1.07},
      {"measurement": "normalized growth", "setting": "[1]", "value": 1.08},
      {"measurement": "normalized growth", "setting": "locus YDL134C, strain PPH21, stronger effect = lower value", "value": 1.01},
      {"measurement": "normalized growth", "setting": "locus YDR150W, strain NUM1, stronger effect = lower value", "value": 0.933},
      {"measurement": "normalized growth", "setting": "locus YEL061C, strain CIN8, stronger effect = lower value", "value": 0.999},
      {"measurement": "normalized growth", "setting": "locus YGR078C, strain PAC10, stronger effect = lower value", "value": 1.04},
      {"measurement": "normalized growth", "setting": "locus YGR229C, strain SMI1, stronger effect = lower value", "value": 0.995},
      {"measurement": "normalized growth", "setting": "[2]", "value": 1.06},
      {"measurement": "normalized growth", "setting": "locus YHR087W, strain rtc3, stronger effect = lower value", "value": 0.988},
      {"measurement": "normalized growth", "setting": "locus YJL187C, strain SWE1, stronger effect = lower value", "value": 1},
      {"measurement": "normalized growth", "setting": "locus YJR043C, strain POL32, stronger effect = lower value", "value": 1.05},
      {"measurement": "normalized growth", "setting": "locus YJR075W, strain HOC1, stronger effect = lower value", "value": 1},
      {"measurement": "normalized growth", "setting": "locus YKL190W, strain CNB1, stronger effect = lower value", "value": 1.01},
      {"measurement": "normalized growth", "setting": "locus YLR039C, strain RIC1, stronger effect = lower value", "value": 1.06},
      {"measurement": "normalized growth", "setting": "locus YLR058C, strain SHM2 (second series), stronger effect = lower value", "value": 0.988},
      {"measurement": "normalized growth", "setting": "locus YLR085C, strain ARP6, stronger effect = lower value", "value": 1.08},
      {"measurement": "normalized growth", "setting": "locus YLR262C, strain YPT6, stronger effect = lower value", "value": 0.99},
      {"measurement": "normalized growth", "setting": "locus YML094W, strain GIM5, stronger effect = lower value", "value": 1},
      {"measurement": "normalized growth", "setting": "locus YMR219W, strain ESC1, stronger effect = lower value", "value": 1},
      {"measurement": "normalized growth", "setting": "locus YMR263W, strain SAP30, stronger effect = lower value", "value": 0.967},
      {"measurement": "normalized growth", "setting": "locus YMR307W, strain GAS1, stronger effect = lower value", "value": 0.986},
      {"measurement": "normalized growth", "setting": "locus YNL128W, strain TEP1, stronger effect = lower value", "value": 1},
      {"measurement": "normalized growth", "setting": "locus YNL153C, strain GIM3, stronger effect = lower value", "value": 1.03},
      {"measurement": "normalized growth", "setting": "locus YNL298W, strain CLA4 (second series), stronger effect = lower value", "value": 1.05},
      {"measurement": "normalized growth", "setting": "locus YNL322C, strain KRE1, stronger effect = lower value", "value": 0.988},
      {"measurement": "normalized growth", "setting": "locus YNR030W, strain Alg12, stronger effect = lower value", "value": 1.02},
      {"measurement": "normalized growth", "setting": "locus YPL055C, strain LGE1, stronger effect = lower value", "value": 0.959},
      {"measurement": "normalized growth", "setting": "locus YPL241C, strain CIN2, stronger effect = lower value", "value": 1.03},
      {"measurement": "normalized growth", "setting": "locus YPR135W, strain CTF4, stronger effect = lower value", "value": 1.03}
    ]}
  ]
}
